Test results taken from PubChem BioAssay (Tox21).
Calls of active or inactive are those of the source. The call rests on the fitted dose curve; in most records, active means well fitted curve in the direction sought with a large enough effect in the repeat runs; inconclusive means weak or mixed curves; inactive means flat fitted curve, though single readings scatter. Non-standard residues stand in square brackets, D forms with d. Residues, ends and D or L forms follow the SMILES beside them. *: point of attachment. Sta = CC(C)C[C@H](N)[C@@H](O)CC(=O)O; Isovaleryl = CC(C)CC(=O)*

test: qHTS assay to test for compound auto fluorescence at 460 nm (blue) in HepG2 cell free culture (AID 720685); settings: Cell-free culture medium, blue autofluorescence 405/460 nm; series mostly up to 91.3 µM; fluorescence, % of fluorescent control: at the top concentration
Excerpt: U.S. Tox21 Program National Center for Advancing Translational Sciences [NCATS] NIH Chemical Genomics Center [NCGC] U.S. Environmental Protection Agency [EPA] National Institutes of Environmental Health Sciences [NIEHS] National Toxicology Program [NTP] U.S. Food and Drug Administration [FDA] Tox21 Assay Overview: Compound auto fluorescence often interferes with screening of the compound library against various biological targets and signaling pathways. Some of these compounds may have fluorophoric properties. Such properties may interfere with the assay outputs resulting in false positives and/or negatives. To decrease such complications and ensure the compound activities are relevant in terms of biological response, the Tox21 10K compound library was screened for auto fluorescence. From the fluorophores used as reporter signals in our screening assays, the auto fluorescence equivalencies of compounds against three fluorophores have been evaluated: Triamterene, Fluorescein and Rose Bengal sodium for blue, green and red fluorescence, respectively. The fluorescence intensities were measured using Excitation/Emission wavelengths at 405/460nm, 485/535nm and 540/590nm for blue, green and red labels, respectively. This assay includes the blue fluorescence data.
Tox21 Assay Protocol Summary: 5 uL of culture medium (MEM containing 10% FBS) per well was dispensed into black wall/clear bottom 1536-well plates using a Multidrop Combi Dispenser (ThermoFisher Scientific, Waltham, MA). After 23 nL compound or DMSO vehicle was transferred into assay plate by a pintool work station (Kalypsys, San Diego, CA), fluorescence intensities in the assay plates were measured by an Envision (PerkinElmer, Shelton, CT) plate reader using three labels for measuring blue, green and red fluorescence at […] 460, 535 and 590nm respectively.
On the % scale 0 is the no-effect control and ±100 the full control effect.

| SMILES | fluorescence, % of fluorescent control | outcome |
| --- | --- | --- |
| C=C(C)C(=O)OCCOC1CC2CC1C1C=CCC21 (stereo not given) | -0.123% [at 95.7 µM] (inactive) | – |
| CC(O)C(CO)C(C)O (stereo not given) | 0.0446% [at 95.7 µM] (inactive) | – |
| NNC(=O)CCCCC(=O)NN | -0.0055% (inactive) | – |
| COCCCOc1cc(C[C@@H](C[C@H](N)[C@@H](O)C[C@H](C(=O)NCC(C)(C)C(N)=O)C(C)C)C(C)C)ccc1OC | -0.0588% [at 46 µM] (inactive) | – |
| CCCC(=O)OC | -0.0115% (inactive) | – |
| CC(=O)c1c(C)cc(C(C)(C)C)cc1C | -0.0035% (inactive) | – |
| COC(=O)/C=C(\C)CCC=C(C)C | 0.0491% (inactive) | – |
| CC(C)C(C)C | -0.0112% (inactive) | – |
| CC(C)(C)c1ccc(N)cc1 | -0.263% (inactive) | – |
| CCO/C=C1\N=C(c2ccccc2)OC1=O | 0.0018% (inactive) | – |
| O=C(CCBr)N1CCN(C(=O)CCBr)CC1 | 0.0538% [at 46 µM] (inactive) | – |
| CCCCC(CC)CCC(CC(C)C)OS(=O)(=O)O (stereo not given) | – | inactive |
| CC(C)(C)C(=O)NCCCC(=O)O | 0.0133% [at 46 µM] (inactive) | – |
| CC(=O)OCC(=O)[C@@]1(O)CC[C@H]2[C@@H]3CCC4=CC(=O)C=C[C@]4(C)[C@H]3[C@@H](O)C[C@@]21C | 0.0112% [at 46 µM] (inactive) | – |
| C/C=C(\C)C(=O)OC/C=C(\C)CCC=C(C)C | -0.118% (inactive) | – |
| CN(C)CCCN(C)C | -0.358% [at 3.72 µM] (inactive) | – |
| CCCCN=C(N)N=C(N)N | -0.0107% [at 46 µM] (inactive) | – |
| CCCOc1ccc(C(=O)OCCN(CC)CC)cc1N | -0.0296% [at 46 µM] (inactive) | – |
| BrCCOc1ccccc1 | 0.0372% (inactive) | – |
| N=C(N)S(=O)O | 0.414% (inactive) | – |

| SMILES | fluorescence, % of fluorescent control | outcome |
| --- | --- | --- |
| O=Cc1ccccc1S(=O)(=O)O | 0.0866% (inactive) | – |
| CCCCS | 0.0341% [at 95.7 µM] (inactive) | – |
| CC(C)CC(=O)N[C@H](C(=O)N[C@H](C(=O)N[C@@H](CC(C)C)[C@@H](O)CC(=O)N[C@@H](C)C(=O)N[C@@H](CC(C)C)[C@@H](O)CC(=O)O)C(C)C)C(C)C (Isovaleryl-VV[Sta]A[Sta]-OH) | -0.0887% [at 46 µM] (inactive) | – |
| CCCCCCCCCCCC(C)=O | 0.0493% (inactive) | – |
| O=C1CC2(CCCC2)CC(=O)N1CCNCC1COc2ccccc2O1 (stereo not given) | 0.0647% [at 46 µM] (inactive) | – |
| Cc1nnc(C(=O)NC(C)(C)c2nc(C(=O)NCc3ccc(F)cc3)c(O)c(=O)n2C)o1 | 0.058% [at 46 µM] (inactive) | – |
| Clc1cc(Cl)c(Cl)c(Cl)c1Cl | -0.0769% (inactive) | – |
| O=C(O)CCCCCCCCCC(=O)O | -0.147% (inactive) | – |
| C=CC(=O)CC | -0.063% [at 95.7 µM] (inactive) | – |
| Cc1cc(N)no1 | -0.0187% [at 95.7 µM] (inactive) | – |
| CN(C)c1ccncc1 | 0.0011% (inactive) | – |
| COC(=O)N/N=C/c1c[n+]([O-])c2ccccc2[n+]1[O-] | 0.337% [at 46 µM] (inactive) | – |
| Cc1cccc(N)n1 | -0.0334% [at 95.7 µM] (inactive) | – |
| C[C@H]1COc2c(C3(N)CC3)c(F)cc3c(=O)c(C(=O)O)cn1c23 | 0.0552% [at 46 µM] (inactive) | – |
| C=CCn1cc[n+](C)c1 | -0.11% [at 95.7 µM] (inactive) | – |
| O=C[C@@H](O)[C@H](O)[C@H](O)CO | 0.0494% (inactive) | – |
| OCCC(F)(F)C(F)(F)C(F)(F)C(F)(F)C(F)(F)C(F)(F)F | -0.0149% (inactive) | – |
| Nc1cc(S(=O)(=O)O)ccc1O | 0.124% (inactive) | – |
| Cc1ccc(N)nc1 | 0.0055% (inactive) | – |
| COC(C)(C)CC(C)=O | 0.0062% (inactive) | – |
